# In the library only some 3.9% were active in any assay of this set; here they are far more common.
# 3CLpro inhibitor = SARS-CoV 3CLpro protease inhibition; recombinant SARS-CoV 3CLpro, quenched FRET peptide cleavage; inhibition, % at 6 µM; 290,000 compounds, 0.14% hits; AID 1706; in the data active = inhibition above about 12%
# BoNT-A LC inh2 = inhibitors of Botulinum neurotoxin A light chain protease | multiplex microsphere protease substrate cleavage, flow cytometry | inhibition, % at 10 µM | 360,000 compounds, 0.17% hits | AID 588499; also: plate controls were buffer without enzyme for full effect and enzyme alone for no effect
# Anthrax LF prot = inhibitors of Bacillus anthracis lethal factor protease; multiplex microsphere protease cleavage assay, LF; inhibition, % at 10 µM; 360,000 compounds, 0.12% hits; also: plate controls were buffer without enzyme for full effect and enzyme alone for no effect
# Target sequence (P15917 whole entry, looked up): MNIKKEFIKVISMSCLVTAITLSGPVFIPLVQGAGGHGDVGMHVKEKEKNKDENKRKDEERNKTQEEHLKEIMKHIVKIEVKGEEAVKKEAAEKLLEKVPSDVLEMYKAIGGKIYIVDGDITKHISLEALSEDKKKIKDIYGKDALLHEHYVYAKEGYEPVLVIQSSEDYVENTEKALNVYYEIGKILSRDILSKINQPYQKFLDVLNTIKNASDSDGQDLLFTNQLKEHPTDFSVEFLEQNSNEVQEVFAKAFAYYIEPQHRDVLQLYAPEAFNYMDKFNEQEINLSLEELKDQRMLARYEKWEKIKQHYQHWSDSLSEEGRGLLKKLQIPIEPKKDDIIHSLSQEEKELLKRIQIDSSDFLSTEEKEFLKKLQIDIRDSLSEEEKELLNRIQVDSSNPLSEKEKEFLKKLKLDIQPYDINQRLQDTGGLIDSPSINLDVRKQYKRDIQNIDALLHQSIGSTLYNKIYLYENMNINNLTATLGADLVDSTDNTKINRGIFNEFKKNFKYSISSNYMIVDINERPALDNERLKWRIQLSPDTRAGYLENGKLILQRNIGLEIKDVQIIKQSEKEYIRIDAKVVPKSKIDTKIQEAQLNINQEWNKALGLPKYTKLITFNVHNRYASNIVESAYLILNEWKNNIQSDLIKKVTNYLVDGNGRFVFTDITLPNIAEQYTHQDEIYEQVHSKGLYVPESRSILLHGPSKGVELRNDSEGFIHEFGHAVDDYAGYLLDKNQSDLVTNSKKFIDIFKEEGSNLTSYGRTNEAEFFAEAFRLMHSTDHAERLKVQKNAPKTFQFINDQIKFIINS
# CCHF vOTU inh = CCHFV vOTU protease inhibition. Pep-AMC fluorescence. inhibition, % at 11.5 µM. 370,000 compounds, 0.55% hits. AID 651958; in the data active = inhibition above about 30%; also: 0% = vehicle wells with enzyme and 100% = no enzyme wells
# BoNT-F LC inh = inhibitors of Botulinum neurotoxin F light chain protease | inhibition, % at 10 µM | AID 588497 | Multiplex microsphere protease cleavage assay, flow cytometry | 360,000 compounds, 0.22% hits; in the data active = inhibition above about 35%, passing the limit was not always enough; inconclusive = no clear call, values can overlap the other calls; also: plate controls were buffer without enzyme for full effect and enzyme alone for no effect
# Autofluor counter = compound fluorescence in toxin protease inhibitor counterscreen; compound autofluorescence counterscreen, microsphere flow cytometry; stronger effect = higher value; fluorescence intensity (no concentration beside the values); 360,000 compounds, 3.1% hits; AID 624483; in the data active = fluorescence intensity above about 16000; inconclusive = no clear call, values can overlap the other calls
# Starred values were filed as active, the others as inactive; ? = inconclusive; . = no result shown. Rule as the data show it, unless noted: active = inhibition above about 30%; inconclusive = no clear call, values can overlap the other calls; inactive = below that.
SMILES,3CLpro inhibitor,BoNT-A LC inh2,Anthrax LF prot,CCHF vOTU inh,BoNT-F LC inh,Autofluor counter
CCN(CC)S(=O)(=O)c1cccc(C(=O)Nc2ccc(C#N)cc2)c1,-2,-1,0,6,-4,16843*
CCOC(=O)c1c(-c2ccccc2)oc2ccc(OCC)cc12,4,-1,-2,-1,-6,2673
O=C(Nc1ccc(S(=O)(=O)N2CCCc3ccccc32)cc1)C1CCCO1 (stereo unspecified),2,-6,-3,.,-3,17480*
CC(C)C[C@H]1COc2c(Cl)cccc2S(=O)(=O)N1Cc1cccc(Cl)c1,.,.,.,15,.,.
CC(C)Cn1cc(C(=O)NCCCN2CCC(C)CC2)c2c3ccccc3n(C)c2c1=O,.,0,-2,-10,-5,5431
COc1ccccc1NC(=O)N(CCN1CCCC1)Cc1cc2cc(C)ccc2[nH]c1=O,-2,-3,0,-12,-2,23245*
COc1ccccc1-c1nnc(SCC(=O)Nc2c(Cl)cccc2Cl)o1,2,3,-2,5,4,19236*
Cc1ccccc1CN1CCCCC(NC(=O)C2CCC2)C1=O (stereo unspecified),.,.,.,1,.,.
COc1ccc(C(=O)COC(=O)CSCc2c(C)noc2C)cc1OC,-1,2,2,-2,1,22438*
Cc1cc(C2C(C#N)=C(N)SC(N)=C2C#N)c(C)s1,0,18,13,.,40*,4324
COc1ccccc1NC(=O)CSc1nnc(Cc2cccn2C)n1CCc1ccccc1,4,-4,-3,-7,-7,24958*
COC(=O)[C@]12C[C@H](CC(=O)NCc3ccc(C)o3)C(=O)N(CCc3ccc(OC)c(OC)c3)C1=C[C@H](C(C)(C)C)O[C@@H]2C,.,.,.,17,.,.
COc1cccc(NS(=O)(=O)c2ccc3c(c2)N(C(C)=O)CCO3)c1,-1,0,0,6,-3,4214
O=C(CSCC(=O)N1CCCCC1)OCC(=O)c1c[nH]c2ccccc12,3,33*,47*,-6,18,16086
CN(Cc1ccccc1)S(=O)(=O)c1cccc(C(=O)OCc2ccc(C(F)(F)F)cc2)c1,.,.,.,9,.,.
Cc1occc1-c1nnc(SCC(=O)c2ccc(Cl)cc2)n1C,-2,0,6,-4,13,4547
Cc1ccc(-c2cnc(N)n2C)cc1C,-1,-2,-5,1,-6,23519*
O=C(NCCc1ccncc1)C(F)(F)F,-3,-1,0,9,0,24347*
O=C(CCc1nc(-c2ccccc2F)no1)NCCc1ccccc1F,.,.,.,-4,.,.
C=CCc1cccc(CNc2c(C)cc(C)cc2C)c1O,7,-1,-6,-6,-6,4368
O=C(COc1ccc2ccc(=O)oc2c1)Nc1ccc2c(c1)OCCO2,-2,-7,2,8,-11,21506*
C=CCn1c(C)c(C=C2C(=O)NC(=O)NC2=O)c2ccccc21,-2,33*,-3,-4,?,3438
CSc1ccccc1C(=O)NCc1ccc2c(c1)OCO2,5,1,-2,0,-2,20402*
CC1CC(C)CN(S(=O)(=O)N2CCCC(C(=O)NCCCN3CCCCC3C)C2)C1 (stereo unspecified),-5,0,1,10,4,5870
COCCCNC(=O)CN1C(=O)C2CCCCN2C(=O)c2ccccc21 (stereo unspecified),.,.,.,0,.,.
SMILES,3CLpro inhibitor,BoNT-A LC inh2,Anthrax LF prot,CCHF vOTU inh,BoNT-F LC inh,Autofluor counter
O=C(C1CCCN(S(=O)(=O)c2ccc([N+](=O)[O-])cc2)C1)N1CCN(Cc2ccccc2)CC1 (stereo unspecified),.,.,.,3,.,.
C[n+]1c(/C=C/c2ccc(O)cc2)ccc2ccccc21,-3,1,-15,-4,-85,3189
CCc1noc(C)c1C(=O)OCC(=O)c1ccc(OC)c(OC)c1,.,0,-5,0,3,3159
Cn1cccc1CNCc1ccccc1Cl,-2,2,-4,-6,-8,18677*
COc1cccc(-c2cc(C(=O)N3CCN(c4ncccn4)CC3)c3ccccc3n2)c1,5,0,2,10,-1,3136
COC(=O)[C@]1(CC(C)C)NC=C(C(=O)c2ccccc2)[C@@H]1c1cccc(C(F)(F)F)c1,.,.,.,18,.,.
O=C(COC(=O)c1nc(Cl)ccc1Cl)c1ccc(Cl)s1,-4,0,-2,3,0,2221
N#CCC1(O)C(=O)Nc2ccccc21 (stereo unspecified),.,.,.,-6,.,.
CCOC(=O)c1c[nH]n2c(=O)cc(C)nc12,2,-1,-9,-4,-15,4965
O=C(CCC(=O)Nc1ccc(F)cc1)N/N=C/c1cccs1,-3,0,-1,-1,-9,6561
